Screens (PubChem BioAssay)
NS1 inh: blocks influenza NS1 protein function; Potency, µM (doses to about 46.1 µM), for inactives: at the highest dose activity, positive = more growth; 270,000 compounds, 0.4% hits; calls by dose curve; note: actives are rising curves; nearly all actives have a fitted effect of over 50% in size
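A cell-based growth assay was used: compounds that relieve NS1-induced slow growth of budding yeast raise OD600. Assay medium was yeast nitrogen base with ammonium sulphate and -URA supplement, pH 6.0, with 2% galactose.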
Giardia FBPA inh: blocks Giardia fructose-bisphosphate aldolase activity | purified Giardia FBPA | 290,000 compounds, 0.71% hits | Potency, µM (series often up to 59.6 µM), for inactives: at the highest dose activity, negative = inhibition, most hits filed as inhibitors | AID 2451; note: % is set by controls: 0 for no effect and ±100 for the full control effect; nearly all actives have a fitted effect of over 55% in size
Target sequence (A8B2U2 whole entry, looked up): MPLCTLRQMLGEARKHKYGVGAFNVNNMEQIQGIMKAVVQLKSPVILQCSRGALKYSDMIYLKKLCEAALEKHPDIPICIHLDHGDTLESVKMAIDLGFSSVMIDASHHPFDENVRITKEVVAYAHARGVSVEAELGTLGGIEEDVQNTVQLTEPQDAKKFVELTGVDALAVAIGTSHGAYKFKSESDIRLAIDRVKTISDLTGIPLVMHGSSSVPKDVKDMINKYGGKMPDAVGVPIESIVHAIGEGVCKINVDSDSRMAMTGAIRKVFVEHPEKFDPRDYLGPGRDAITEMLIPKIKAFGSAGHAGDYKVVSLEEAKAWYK
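40 nM FBPA preincubated 10 min at RT with compound (up to 57.5 uM final), then substrate plus GAPDH/TPI/NAD/arsenate coupling and diaphorase/resazurin added. Fluorescence read after 20 min at RT, 525/598 nm.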
TbPYK inhibitor: inhibitors of Trypanosoma brucei pyruvate kinase | Q57TT1 | TbPYK enzyme, Kinase-Glo Plus ATP luminescence, 45 min | Potency, µM (highest dose often 76.8 µM), inactives show at the highest dose activity, negative = inhibition, most hits filed as inhibitors | 410,000 compounds, 0.12% hits | AID 624173; note: % is set by controls: 0 for no effect and ±100 for the full control effect; nearly all actives have a fitted effect of over 50% in size
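Enzyme and substrate buffer are dispensed first and compound is pin-transferred. ADP at 130 uM final then starts the reaction, which runs 45 min at room temperature. Detection reagent is added for 10 min before luminescence is imaged.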
Sm TGR block: blocks Schistosoma mansoni thioredoxin glutathione reductase | Potency, µM (doses to about 114 µM), inactives show at the top dose activity change, negative = inhibition, actives largely listed as inhibitors | purified TGR, DTNB reduction, TNB absorbance 405 nm | 360,000 compounds, 3% hits; note: % is set by controls: 0 for no effect and ±100 for the full control effect; nearly all actives have a fitted effect of over 60% in size
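TGR 20 nM + NADPH 100 uM (dispensed conc.), cpd preinc 15 min RT; start with NADPH (500 uM addition) then DTNB (15 mM addition). Kinetic TNB absorbance, 405 nm filter. Four-parameter Hill fit across titration.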
LmPK inh: inhibitors of Leishmania mexicana pyruvate kinase; AID 1721; Potency, µM (doses to about 57.5 µM), inactives show at the top dose activity change, negative = inhibition, usual class: inhibitors; 290,000 compounds, 0.37% hits; Q27686; purified LmPK, Kinase-Glo ATP luminescence, 1 h; note: % is set by controls: 0 for no effect and ±100 for the full control effect
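Pyruvate kinase activity monitored as ATP production (luciferase luminescence). Conditions: 0.1 nM enzyme, 0.5 mM PEP, 0.1 mM ADP, 1 h, RT; normalized against uninhibited and no-enzyme wells.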
RE007 growth inh: less growth of the S. pombe RE007 Vpr strain; S. pombe RE007 Vpr strain, BacTiter-Glo ATP luminescence, 24 h; Potency, µM (top dose mostly 92.2 µM), for the others: at the highest dose activity change, negative = less growth, actives largely listed as inhibitors; 360,000 compounds, 0.21% hits; AID 651644; active = well fitted falling curve with a large enough effect; inconclusive = small, poorly fitted or top-dose-only effect; inactive = no such curve, though single readings can be large or run the other way; note: % is set by controls: 0 for no effect and ±100 for the full control effect; nearly all actives have a fitted effect of over 50% in size
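Fission yeast strain RE007, carrying one chromosomally integrated HIV-1 vpr copy, was seeded at OD 0.01 in PMG+AL medium with 23 nL pinned compound. After 24 h at 30 °C and 99% humidity, viability was read by BacTiter-Glo luminescence.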
* = called active by the depositor; u = inconclusive; x = not tested or not shown; [ ] = remark or other dose. Sampled rows, rich in hits. Any-hit rate of the full collection: about 3.5%. Unless noted, calls come from the whole dose curve; as a rule, active = well fitted curve in the direction sought with a large enough effect; inconclusive = small, poorly fitted or top-dose-only effect, or another doubt; inactive = no such curve, though single readings can be large; an effect the other way counts as inactive or inconclusive. Potency is the fitted concentration of half-maximal effect.

SMILES	NS1 inh	Giardia FBPA inh	TbPYK inhibitor	Sm TGR block	LmPK inh	RE007 growth inh
Nc1nc(-c2ccco2)c(-c2ccco2)s1	-7.1%	u	-9.5%	20µM*	-3.7%	-1.9%
O=C(OCC(=O)N1CCc2ccccc21)C1=COCCO1	2.7%	-8.5%	-9.9%	22.4µM*	-3.6%	1.8%
O=C(NNc1nc(-c2ccccc2)c2cc(Br)ccc2n1)c1ccc(S(=O)(=O)N2CCCCC2)cc1	u	11.3%	-3.1%	-1.5%	3.2%	9.6%
COc1ccc(N2C(=O)/C(=C\c3ccco3)N=C2SCC(=O)N(C(C)C)C(C)C)cc1Cl	u	-22.9%	3.6%	u	3.2%	-5.4%
Nc1ccc2nc(-c3ccc(Cl)cc3)[nH]c2c1	-9.9%	-21.8%	0.3%	-2.0%	-2.0%	-27.6%
O=C(Cn1ncc(Cl)c(Cl)c1=O)c1ccc2c(c1)OCCO2	x	x	-4.7%	x	x	13.2%
Cc1ccc(C2C(C(=O)c3cc4ccccc4o3)=C(O)C(=O)N2CCN2CCOCC2)cc1 (stereo not given)	0.1%	x	-0.6%	31.6µM*	1.1%	10.9%
CC1(c2nnc(Cc3ccccc3)o2)CC(c2cccc([N+](=O)[O-])c2)=NO1 (stereo not given)	x	x	3.2%	44.7µM*	x	-3.4%
Cc1cc(C)nc(S/C=C/C(=O)c2ccccc2F)n1	-31.0%	3.1%	-3.0%	0.562µM*	-1.2%	38.1%
Cn1c(CO)cnc1S(=O)(=O)Cc1ccc([N+](=O)[O-])cc1	3.8%	-2.0%	2.9%	28.2µM*	0.2%	-1.8%
COc1ccc(OC)c(S(=O)(=O)N2Cc3ccccc3CC2C(=O)Nc2ccc(C(C)=O)cc2)c1 (stereo not given)	x	x	-5.5%	-6.7%	x	x
Cc1cccc(N2CCN(C(=O)c3cnn(-c4ccccc4)c3C3CCN(C(=O)OC(C)(C)C)CC3)CC2)c1C	x	x	-14.3%[15.4 µM]	6.8%	x	x
CC(=O)Nc1ccc2c(c1)Cc1cc(N3C(=O)C=CC3=O)ccc1-2	x	x	u	x	x	4.47µM*
COc1ccc(C)cc1NC(=O)C(=O)NCC(c1cccnc1)N1CCN(c2ccccc2F)CC1 (stereo not given)	x	x	-6.9%	-0.5%	x	x
N#C/C(=N\Nc1ccc(Cl)cc1)C(N)=S	-65.7%	-24.7%	-9.7%	-15.7%	1.6%	-6.1%
Cc1ccc(NC(=O)N2CCc3cc(S(=O)(=O)N4CCC(C)CC4)ccc32)cc1C	x	x	-0.3%	-1.9%	x	x
CC(C)NC[C@@H](O)c1ccc(O)c(O)c1	-9.0%	7.06µM*	-7.3%	u	-0.5%	1.2%[18.4 µM]
Cc1ccccc1C(=O)NC(=S)Nc1ccc(N2CCOCC2)cc1	x	-5.6%	0.0%	u	9.9%	-1.8%
C[N+](C)(C)CCC(=O)c1cccc2ccccc12	-30.9%	17.3%	x	x	x	x
Oc1ccc(NCc2ccccc2OCc2ccccc2)cc1	-7.7%	u	u	14.1µM*	-1.3%	-15.0%
C=CCN1C(=O)/C(=C/c2ccc3c(c2)CCCN3CCC)C(=O)NC1=S	7.7%	u	u	8.91µM*	-26.3%	0.8%
COc1ccc(NC(=O)CS(=O)(=O)c2ccc(C)cc2)c(OC)c1	-0.6%	3.9%	-3.4%	-18.5%	-2.7%	24.8%
Cc1ccc(S(=O)(=O)c2ccc(C)cc2)cc1	4.7%	-7.6%	1.6%	3.0%	3.9%	-12.4%
Cc1ccc(C2C(C(=O)c3sc(C)nc3C)=C(O)C(=O)N2CCN(C)C)o1 (stereo not given)	1.8%	-15.4%	-4.4%	44.7µM*	-3.7%	11.2%
CCOC(=O)c1ccccc1NC(=O)CN1C(=O)CCS(=O)(=O)c2ccccc21	-4.1%	5.6%	3.4%	39.8µM*	4.2%	-0.6%
SMILES	NS1 inh	Giardia FBPA inh	TbPYK inhibitor	Sm TGR block	LmPK inh	RE007 growth inh
O=C(C[n+]1cc(Br)cc(Br)c1)c1ccccc1	1.9%	-3.4%	-5.3%	11.2µM*	5.3%	-16.2%
CC(C)(C)NC(=O)C(c1ccc(Cl)cc1)N(Cc1ccco1)C(=O)CCl (stereo not given)	-2.1%	-18.6%	-13.9%	11.2µM*	-0.4%	-5.1%
Nc1nc(Sc2c([N+](=O)[O-])cc(C(F)(F)F)cc2[N+](=O)[O-])n[nH]1	2.9%	-11.4%	-1.0%	7.94µM*	1.1%	-9.0%
CCOc1ccc(C2C(C(N)=O)=C(C)Nc3nc(-c4cccc(Cl)c4)nn32)cc1OC (stereo not given)	x	x	0.4%	-1.6%	x	x
CN=C(NC)NCc1ccccc1	x	x	13.8%	x	x	x
O=C(/C=C\N1CCOCC1)c1ccc(Br)cc1	-97.7%	-5.2%	5.6%	15.8µM*	-0.2%	-27.7%
Oc1c(CN2CCCCC2)ccc2cccnc12	x	x	-6.9%	x	x	-16.1%
O=C(Nc1nnc(-c2ccccc2Cl)s1)c1ccccc1F	-11.9%	5.3%	-7.5%	28.2µM*	-3.8%	-7.0%
Cc1ccccc1N1C(=O)CC(N(O)c2ccccc2)C1=O (stereo not given)	u	u	0.6%	39.8µM*	1.7%	3.1%
CCCCCCCc1cc2c(cn1)C(=O)C(C)(OC(C)=O)C(O)=C2Cl (stereo not given)	x	-5.9%	x	x	x	x
Cc1cc(N2CCOCC2)ccc1/C=C1\C(=O)NC(=O)N(c2ccccc2)C1=O	7.0%	-12.7%	u	u	-4.7%	-10.3%
CSc1ncc(/C=C2/C(=O)NC(=O)N(C)C2=O)cn1	11.3%	-0.6%	u	1.41µM*	8.2%	-4.1%
Cc1ccc(CCNC(=O)C2COc3ccccc3C2)cc1 (stereo not given)	x	x	-5.0%	3.5%	x	x
Nc1ccccc1C(=O)NCc1ccco1	-6.5%	8.8%	0.3%	u	-3.6%	6.7%
CCC(C(=O)NC(=O)NC(C)=O)c1ccccc1 (stereo not given)	x	x	-9.1%	x	x	x
COc1ccc(OCC(=O)NC(=S)Nc2ccc(S(=O)(=O)Nc3cc(OC)nc(OC)n3)cc2)cc1	20.6%	4.8%	-0.6%	u	0.1%	0.0%
COC(=O)c1ccc(N)cc1O	3.8%	8.2%	-1.2%	-5.9%	-4.8%	16.1%
